Read-out in test [1]: Vascular endothelial growth factor receptor 2 (Homo sapiens) (UniProt P35968)
As to the kind of experiment: BSK_4H_VEGFRII: BioMAP Diversity Plus: 4H Assay for Vascular endothelial growth factor receptor 2 (VEGFR2) Biomarker Activity (AID 2283031).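 As to AC50: cell-surface VEGFR2 protein level quantified by ELISA.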 Particulars: primary human endothelial cells (HUVEC); actives raise or lower the signal. The method, boiled down: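 HUVEC (human primary), 4H system; 24 h post-dose; VEGFRII by ELISA; bidirectional curve fit vs DMSO baseline; gain or loss of signal scored.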

Read-out in test [2]: Human Leukocyte Antigen - DR isotype (HLADR), HLA-DRA (gene 3122)
As to the kind of experiment: BSK_BE3C_HLADR: BioMAP Diversity Plus: BE3C Assay for Human Leukocyte Antigen - DR isotype (HLADR) Biomarker Activity (AID 2283032). Conditions: primary human bronchial epithelial cells; actives raise or lower the signal. The method, boiled down: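 Primary human bronchial epithelial cells (BE3C); 24 h chemical exposure; HLA-DR by ELISA; bidirectional curve fit vs DMSO baseline.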

Read-out in test [3]: Vascular cell adhesion molecule 1 (VCAM1), VCAM1 (gene 7412)
Put plainly: BSK_4H_VCAM1: BioMAP Diversity Plus: 4H Assay for Vascular cell adhesion molecule 1 (VCAM1) Biomarker Activity (AID 2283033).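 As to outcome: cell-surface VCAM-1 protein measured by ELISA.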 Conditions: primary human endothelial cells (HUVEC); actives raise or lower the signal. The method, boiled down: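 HUVEC, 24 h post-dose; VCAM-1 by ELISA. Bidirectional curve fit vs DMSO baseline. Parallel SRB total-protein stain (0.1% SRB after 10% TCA fixation, 560 nm) for cytotoxicity.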

Read-out in test [4]: Interferon-gamma inducible Protein 10 (IP10), CXCL10 (gene 3627)
As to the kind of experiment: BSK_BE3C_IP10: BioMAP Diversity Plus: BE3C Assay for Interferon-gamma inducible Protein 10 (IP10) Biomarker Activity (AID 2283034). Particulars: primary human bronchial epithelial cells; actives raise or lower the signal. The method, boiled down:
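ELISA readout of IP-10 in BE3C system: primary human bronchial epithelial cells, 24 h post-dosing; bidirectional curve fit vs DMSO baseline.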

Read-out in test [5]: Monokine induced gamma interferon (MIG), CXCL9 (gene 4283)
Put plainly: BSK_BE3C_MIG: BioMAP Diversity Plus: BE3C Assay for Monokine induced gamma interferon (MIG) Biomarker Activity (AID 2283035).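 As to outcome: MIG protein measured by ELISA in BE3C cultures after 24 h of dosing.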 Particulars: primary human bronchial epithelial cells; actives raise or lower the signal. The method, boiled down:
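ELISA quantified MIG after 24 h exposure of primary bronchial epithelial cultures, analysed in both directions relative to DMSO. Cytotoxicity tracked in parallel cultures by sulforhodamine B staining.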

Read-out in test [6]: Plasminogen activator inhibitor-1 (PAI1), SERPINE1 (gene 5054)
As to the kind of experiment: BSK_BE3C_PAI1: BioMAP Diversity Plus: BE3C Assay for Plasminogen activator inhibitor-1 (PAI1) Biomarker Activity (AID 2283037). Particulars: primary human bronchial epithelial cells; actives raise or lower the signal. The method, boiled down:
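ELISA read-out of PAI-1 from human bronchial epithelial primary cells, 24 h post-dosing; bidirectional curve fit vs DMSO baseline, gain or loss of signal scored.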

Read-out in test [7]: urokinase plasminogen activator (uPA), PLAU (gene 5328)
As to the kind of experiment: BSK_BE3C_uPA: BioMAP Diversity Plus: BE3C Assay for urokinase plasminogen activator (uPA) Biomarker Activity (AID 2283038).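 As to outcome: uPA protein level quantified by ELISA in cell cultures; uPA read one day after compound addition.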 Conditions: primary human bronchial epithelial cells; actives raise or lower the signal. The method, boiled down:
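ELISA read-out of uPA in human lung primary bronchial epithelial cultures, 24 h post-dosing. Gain or loss of signal fitted bidirectionally relative to DMSO baseline; cytotoxicity checked in parallel cultures via SRB total protein stain.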

Read-out in test [8]: Urokinase-type plasminogen activator receptor (uPAR), PLAUR (gene 5329)
As to the kind of experiment: BSK_BE3C_uPAR: BioMAP Diversity Plus: BE3C Assay for Urokinase-type plasminogen activator receptor (uPAR) Biomarker Activity (AID 2283039).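 As to outcome: uPAR protein level measured by ELISA on the cells; cells exposed to compound for one day before measurement.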 Conditions: primary human bronchial epithelial cells; actives raise or lower the signal. The method, boiled down: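 ELISA readout of uPAR on human lung primary bronchial epithelial cells, 24 h post-dosing. Bidirectional curve fit relative to DMSO vehicle baseline; gain or loss of signal both scored.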

Read-out in test [9]: Interleukin-6 (IL6), IL6 (gene 3569)
As to the kind of experiment: BSK_CASM3C_IL6: BioMAP Diversity Plus: CASM3C Assay for Interleukin-6 (IL6) Biomarker Activity for (AID 2283040). Particulars: primary human coronary artery smooth muscle cells; actives raise or lower the signal.

Read-out in test [10]: Tissue plasminogen activator (tPA), PLAT (gene 5327)
As to the kind of experiment: BSK_BE3C_tPA: BioMAP Diversity Plus: BE3C Assay for Tissue plasminogen activator (tPA) Biomarker Activity (AID 2283041).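 As to outcome: tPA level quantified by ELISA one day after compound addition.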 Particulars: primary human bronchial epithelial cells; actives raise or lower the signal. The method, boiled down:
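ELISA read-out of tPA on human primary bronchial epithelial cells, 24 h post-dosing; bidirectional fit vs DMSO negative control/baseline.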

Read-out in test [11]: Interleukin-8 (IL8), CXCL8 (gene 3576)
Put plainly: BSK_CASM3C_IL8: BioMAP Diversity Plus: CASM3C Assay for Interleukin-8 (IL8) Biomarker Activity (AID 2283042).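 Also: IL-8 protein level quantified by ELISA.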 Conditions: primary human coronary artery smooth muscle cells; actives raise or lower the signal.

Read-out in test [12]: Human Leukocyte Antigen - DR isotype (HLADR), HLA-DRA (gene 3122)
As to the kind of experiment: BSK_CASM3C_HLADR: BioMAP Diversity Plus: CASM3C Assay for Human Leukocyte Antigen - DR isotype (HLADR) Biomarker Activity (AID 2283043).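 Also: cell-surface HLA-DR protein level quantified by ELISA.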 Particulars: primary human coronary artery smooth muscle cells; actives raise or lower the signal.

Read-out in test [13]: Macrophage colony-stimulating factor (MCSF), CSF1 (gene 1435)
As to the kind of experiment: BSK_CASM3C_MCSF: BioMAP Diversity Plus: CASM3C Assay for Macrophage colony-stimulating factor (MCSF) Biomarker Activity (AID 2283044).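 Also: M-CSF protein amount quantified by ELISA after 24 h exposure.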 Particulars: primary human coronary artery smooth muscle cells; actives raise or lower the signal.

Read-out in test [14]: Low-density lipoprotein receptor (LDLR), LDLR (gene 3949)
Put plainly: BSK_CASM3C_LDLR: BioMAP Diversity Plus: CASM3C Assay for Low-density lipoprotein receptor (LDLR) Biomarker Activity (AID 2283045).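 Also: LDLR protein level on the cell surface quantified by ELISA.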 Particulars: primary human coronary artery smooth muscle cells; actives raise or lower the signal.

Read-out in test [15]: Monocyte Chemoattractant Protein-1 (MCP1), CCL2 (gene 6347)
Put plainly: BSK_CASM3C_MCP1: BioMAP Diversity Plus: CASM3C Assay for Monocyte Chemoattractant Protein-1 (MCP1) Biomarker Activity (AID 2283046).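 Also: MCP-1 level quantified by ELISA 24 h after dosing.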 Particulars: primary human coronary artery smooth muscle cells; actives raise or lower the signal.

Test [16] can be described thus: BSK_CASM3C_Proliferation: Cell Proliferation Assessment in the BioMAP Diversity Plus: CASM3C Assay (AID 2283047).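 Also: sulforhodamine B total protein stain as relative cell number at 560 nm; sub-confluent cells exposed 48 h before staining; fitted both ways against DMSO so gain or loss of cell number.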 Conditions: primary human coronary artery smooth muscle cells.
Read-out in test [17]: Monokine induced gamma interferon (MIG), CXCL9 (gene 4283)
As to the kind of experiment: BSK_CASM3C_MIG: BioMAP Diversity Plus: CASM3C Assay for Monokine induced gamma interferon (MIG) Biomarker Activity (AID 2283048).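 Also: MIG protein level measured by ELISA.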 Particulars: primary human coronary artery smooth muscle cells; actives raise or lower the signal.

Read-out in test [18]: serum amyloid A (SAA), SAA1 (gene 6288)
As to the kind of experiment: BSK_CASM3C_SAA: BioMAP Diversity Plus: CASM3C Assay for serum amyloid A (SAA) Biomarker Activity (AID 2283049).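 Also: SAA protein level quantified by ELISA.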 Particulars: primary human coronary artery smooth muscle cells; actives raise or lower the signal.

Read-out in test [19]: Transforming growth factor beta 1 (TGFb1), TGFB1 (gene 7040)
As to the kind of experiment: BSK_BE3C_TGFb1: BioMAP Diversity Plus: BE3C Assay for Transforming growth factor beta 1 (TGFb1) Biomarker Activity (AID 2283036;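 as to outcome: TGF-b1 protein level measured by ELISA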). Particulars: primary human bronchial epithelial cells; actives raise or lower the signal. The method, boiled down: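 Read-out: ELISA for TGF-b1 in primary human bronchial epithelial cultures, 24 h post-dose. Bidirectional curve fitting vs DMSO control; gain or loss of signal both scored.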

Test [20] is described as follows: BSK_CASM3C_SRB: Viability Assessment in the BioMAP Diversity Plus: CASM3C Assay (AID 2283050).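 Also: total protein by SRB staining as cytotoxicity measure in parallel cultures; cells exposed to compound for 24 h.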 Conditions: primary human coronary artery smooth muscle cells.

From PubChem BioAssay (EPA / NIEHS) come the findings set out here.

Structures are written as SMILES. The source made the active and inactive calls. The calls were made as follows: active = hit-call score of the fitted dose curve at least 0.9, where 1 is the maximum; inactive = score below 0.9.

For the compound `CCCCCCCCCCCCCCCCCC(=O)O`, the outcome in test [1], in [2], in test [3], in test [4], in test [5] and in test [6] was inactive. Further, the result in [7], in test [8], in test [9], in test [10], in test [11] and in test [12] was inactive. Also, the result in test [13], in [14], in test [15], in test [17] and in test [18] was inactive. In addition, the AC50 in test [16] was 8.81 µM (active).
With `O=C(O)Cc1ccccc1Nc1c(Cl)cccc1Cl`, the outcome in test [1], in test [2], in [3], in [4], in [5] and in [19] was inactive. For the same compound, the result in test [6], in [7], in test [8], in test [9], in test [10] and in [11] was inactive. The outcome in test [12], in test [13], in test [14], in test [15], in [16] and in test [17] was inactive. The result in test [18] and in [20] was inactive.
Regarding `COCCOC[C@H](CC1(C(=O)NC2CCC(C(=O)O)CC2)CCCC1)C(=O)Oc1ccc2c(c1)CCC2` (stereo not given in full), the result in test [1], in [2], in [3], in test [4], in test [5] and in test [6] was inactive. The result in test [7], in [8], in test [9], in [10], in test [11] and in test [12] was inactive. For the same compound, the outcome in test [13], in test [14], in test [15], in test [16], in test [17] and in test [18] was inactive. For the same compound, the result in test [20] was inactive.
As to `CC(C)(C)c1cc(O)c(C(C)(C)C)cc1O`, the AC50 in test [1] was 1.02 µM (active); in test [3], 6.44 µM (active); in test [10] it was 15.7 µM (active). Moreover, the outcome in test [2], in test [4], in [5], in [19], in test [6] and in test [7] was inactive. For the same compound, the result in [8], in [9], in test [11], in test [12], in test [13] and in test [14] was inactive. For the same compound, the outcome in test [15], in test [16], in [17], in test [18] and in test [20] was inactive.
Turning to `CCCCC(CC)COC(=O)CC(C(=O)OCC(CC)CCCC)S(=O)(=O)O` (stereo not given), the result in [1], in [9], in [11], in test [12], in [13] and in test [14] was inactive. In addition, the outcome in test [15], in test [16], in test [17], in [18] and in test [20] was inactive. In addition, the AC50 in [2] was 7.52 µM (active); in test [3], 34.5 µM (active); in test [4] it was 7.16 µM (active); in [5] it was 8.91 µM (active); in test [19] it was 6.71 µM (active); in test [6], 11.5 µM (active). Further, the AC50 in test [7] is 11.1 µM (active); in test [8] it was 11.9 µM (active); in [10], 11.6 µM (active).
For `O=C(OCCCCCOC(=O)c1ccccc1)c1ccccc1`, the result in test [1], in test [2], in test [3], in [4], in [5] and in [19] was inactive. For the same compound, the outcome in test [6], in test [7], in test [8], in test [9], in test [10] and in [11] was inactive. The result in [12], in [13], in test [14], in [15], in [16] and in test [17] was inactive. The outcome in test [18] and in [20] was inactive.
`Oc1ccc2c(c1)OC[C@@H](N1CCC(O)(c3ccc(F)cc3)CC1)[C@H]2O`: the outcome in [1], in test [2], in test [3], in [4], in [5] and in test [6] was inactive. The outcome in test [7], in test [8], in test [9], in [10], in test [11] and in [12] was inactive. For the same compound, the result in test [13], in [14], in [15], in test [16], in test [17] and in [18] was inactive. Also, the result in test [20] was inactive.
With `CCCCCCOCCO`, the outcome in [1], in test [2], in [3], in [4], in test [5] and in test [19] was inactive. For the same compound, the result in test [6], in test [7], in [8], in test [9], in test [10] and in test [11] was inactive. Moreover, the result in test [12], in test [13], in test [14], in [15], in [16] and in test [17] was inactive. Also, the outcome in test [18] and in test [20] was inactive.
On to `CC(=O)C(C)=CC1C(C)=CCCC1(C)C` (stereo not given), for which the outcome in test [1], in test [2], in test [3], in test [4], in [5] and in [6] was inactive. Further, the outcome in test [7], in test [8], in test [9], in test [10], in test [11] and in test [12] was inactive. The outcome in test [13], in [14], in test [15], in test [16], in test [17] and in test [18] was inactive. Besides, the outcome in test [20] was inactive.
